# Laboratory results published in the supplement of paper PMC8728848.
# Shown is part of a subset that was picked to be rich in the strongest signals.
# B1: GS13455A-bfa-343-25-343 (Bacteroides fragilis) (protein)
# chain: KDEIQIVDQDTSWQMDNKYIEEDIREQLGIDPFTDLVYLGYYGNPYTQLEAINDLVNTTLVGKNELSFKVKVTKPYKEDIKVNLMKEDKLVTDFPEMAEGIPLFPSENCTFEGGVLKAGELETTVKLTLKDVEKLNNLSGYVMAIKLTMEGSHEHLAIARTRSSYFVKLNLSIRLDNIDSSNKKIEGKGFNKEISFKSDIRPDKLGSLNDGNFTANNWYTSNANNYLTIILPEKQSLKGFRLDTNTSPSGSYMLKSCRVMVETPDGNWVNHGVFDRKSMDGIAYISFKKPVECTKVRFENMMAFNGRFSVDVNEVTAFR
# Columns and labels:
# Assay in all cases: glycan array binding signal (z-score within array); higher = stronger binding
# Details in all cases: glycan notation: IUPAC condensed, linker removed
# [1] = target: Fuc(a1-2)Gal(b1-3)GlcNAc(b1-2)Man(a1-3)[Fuc(a1-2)Gal(b1-3)GlcNAc(b1-2)Man(a1-6)]Man(b1-4)GlcNAc(b1-4)GlcNAc
# Outline: (§1)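 Arrays were curated from the Consortium for Functional Glycomics database, 3228 in total, and kept only where the protein sequence was available. Binding is expressed as a within-array Z-score. This score was averaged across arrays of the same protein sequence at different concentrations or buffers and across linkers, and negative values can be read as non-binding.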
# [2] = target: Fuc(a1-2)Gal(b1-4)[Fuc(a1-3)]GlcNAc(b1-3)[Neu5Ac(a2-6)Gal(b1-4)GlcNAc(b1-6)]Gal(b1-4)Glc
# Outline: as §1
# [3] = target: Fuc(a1-2)Gal6S(b1-4)Glc6S
# Outline: as §1
# [4] = target: Fuc(a1-2)[Gal(a1-3)]Gal(b1-3)GlcNAc(b1-2)Man(a1-3)[Fuc(a1-2)[Gal(a1-3)]Gal(b1-3)GlcNAc(b1-2)Man(a1-6)]Man(b1-4)GlcNAc(b1-4)GlcNAc
# Outline: as §1
# [5] = target: Fuc(a1-2)[GalNAc(a1-3)]Gal(b1-3)GlcNAc(b1-3)GalNAc
# Outline: as §1
# [6] = target: Fuc(a1-2)[GalNAc(a1-3)]Gal(b1-4)GlcNAc(b1-2)Man(a1-3)[Fuc(a1-2)[GalNAc(a1-3)]Gal(b1-4)GlcNAc(b1-2)Man(a1-6)]Man(b1-4)GlcNAc(b1-4)[Fuc(a1-6)]GlcNAc
# Outline: as §1
# Fuc(a1-4)GlcNAc = target: Fuc(a1-4)GlcNAc
# Outline: as §1
# [7] = target: Gal(a1-3)Gal(b1-3)GlcNAc(b1-2)Man(a1-3)[Gal(a1-3)Gal(b1-3)GlcNAc(b1-2)Man(a1-6)]Man(b1-4)GlcNAc(b1-4)GlcNAc
# Outline: as §1
# [8] = target: Gal(a1-3)[Gal(a1-4)]Gal(b1-4)GlcNAc
# Outline: as §1
# [9] = target: Gal(b1-3)GalNAc(a1-3)[Fuc(a1-2)]Gal(b1-4)Glc
# Outline: as §1
# [10] = target: Gal(b1-3)GalNAc(b1-4)[Neu5Ac(a2-3)]Gal(b1-4)Glc
# Outline: as §1
# [11] = target: Gal(b1-3)GlcNAc(b1-3)Gal(b1-4)[Fuc(a1-3)]GlcNAc(b1-6)[Gal(b1-3)GlcNAc(b1-3)]Gal(b1-4)Glc
# Outline: as §1
# [12] = target: Gal(b1-4)GalNAc(a1-3)[Fuc(a1-2)]Gal(b1-4)GlcNAc
# Outline: as §1
# [13] = target: Gal(b1-4)GlcNAc(b1-2)[Gal(b1-4)GlcNAc(b1-6)]Man(a1-6)[Gal(b1-4)GlcNAc(b1-2)Man(a1-3)]Man(b1-4)GlcNAc(b1-4)GlcNAc
# Outline: as §1
# [14] = target: Gal(b1-4)GlcNAc(b1-2)[Gal(b1-4)GlcNAc(b1-6)]Man(a1-6)[GlcNAc(b1-4)][Gal(b1-4)GlcNAc(b1-2)[Gal(b1-4)GlcNAc(b1-4)]Man(a1-3)]Man(b1-4)GlcNAc(b1-4)[Fuc(a1-6)]GlcNAc
# Outline: as §1
# [15] = target: Gal(b1-4)GlcNAc(b1-3)Gal(b1-3)GalNAc
# Outline: as §1
# [16] = target: Gal(b1-4)GlcNAc(b1-3)Gal(b1-4)GlcNAc(b1-3)Gal(b1-4)GlcNAc(b1-3)Gal(b1-4)GlcNAc(b1-2)[Gal(b1-4)GlcNAc(b1-3)Gal(b1-4)GlcNAc(b1-3)Gal(b1-4)GlcNAc(b1-3)Gal(b1-4)GlcNAc(b1-6)]Man(a1-6)[Gal(b1-4)GlcNAc(b1-3)Gal(b1-4)GlcNAc(b1-3)Gal(b1-4)GlcNAc(b1-3)Gal(b1-4)GlcNAc(b1-2)Man(a1-3)]Man(b1-4)GlcNAc(b1-4)[Fuc(a1-6)]GlcNAc
# Outline: as §1
# [17] = target: Gal(b1-4)GlcNAc(b1-3)Gal(b1-4)GlcNAc(b1-3)GalNAc
# Outline: as §1
# Gal3S(b1-4)Glc = target: Gal3S(b1-4)Glc
# Outline: as §1
# [18] = target: Gal3S(b1-4)[Fuc(a1-3)]Glc6S
# Outline: as §1
# Gal3S6S(b1-4)GlcNAc6S = target: Gal3S6S(b1-4)GlcNAc6S
# Outline: as §1
# Gal4S6S(b1-4)GlcNAc = target: Gal4S6S(b1-4)GlcNAc
# Outline: as §1
# Gal6P(b1-4)GlcNAc = target: Gal6P(b1-4)GlcNAc
# Outline: as §1
# Gal6S(b1-3)GlcNAc = target: Gal6S(b1-3)GlcNAc
# Outline: as §1
# [19] = target: GalNAc(b1-3)Gal(a1-4)Gal(b1-4)GlcNAc
# Outline: as §1
# GalNAc(b1-4)GlcNAc = target: GalNAc(b1-4)GlcNAc
# Outline: as §1
# [20] = target: GalNAc(b1-4)GlcNAc(b1-2)Man(a1-3)[GalNAc(b1-4)GlcNAc(b1-2)Man(a1-6)]Man(b1-4)GlcNAc(b1-4)GlcNAc
# Outline: as §1
# GalNAc3S(b1-4)GlcNAc = target: GalNAc3S(b1-4)GlcNAc
# Outline: as §1
# [21] = target: Glc(a1-6)Glc(a1-6)Glc(a1-6)Glc
# Outline: as §1
# [22] = target: GlcNAc(a1-4)Gal(b1-4)GlcNAc(b1-3)Gal(b1-4)Glc
# Outline: as §1
# [23] = target: GlcNAc(a1-4)Gal(b1-4)GlcNAc(b1-3)Gal(b1-4)[Fuc(a1-3)]GlcNAc(b1-3)Gal(b1-4)[Fuc(a1-3)]GlcNAc
# Outline: as §1
# [24] = target: GlcNAc(b1-2)Man(a1-3)[GlcNAc(b1-2)Man(a1-6)]Man(b1-4)GlcNAc(b1-4)[Fuc(a1-6)]GlcNAc
# Outline: as §1
# [25] = target: GlcNAc(b1-3)Gal(b1-4)GlcNAc(b1-2)Man(a1-3)[GlcNAc(b1-3)Gal(b1-4)GlcNAc(b1-2)Man(a1-6)]Man(b1-4)GlcNAc(b1-4)[Fuc(a1-6)]GlcNAc
# Outline: as §1
# [26] = target: GlcNAc(b1-3)Gal(b1-4)GlcNAc(b1-6)[Gal(b1-3)]GalNAc
# Outline: as §1
# GlcNAc(b1-6)GalNAc = target: GlcNAc(b1-6)GalNAc
# Outline: as §1
# [27] = target: Man(a1-2)Man(a1-3)[Man(a1-2)Man(a1-6)]Man
# Outline: as §1
# [28] = target: Man(a1-2)Man(a1-3)[Man(a1-2)Man(a1-6)]Man(a1-6)[Man(a1-2)Man(a1-2)Man(a1-3)]Man
# Outline: as §1
# [29] = target: Man(a1-2)Man(a1-6)[Man(a1-3)]Man(a1-6)[Man(a1-2)Man(a1-2)Man(a1-3)]Man
# Outline: as §1
# [30] = target: Man(a1-3)[Man(a1-6)]Man(a1-6)[Man(a1-3)]Man
# Outline: as §1
# Man(a1-6)Man = target: Man(a1-6)Man
# Outline: as §1
# [31] = target: Neu5Ac(a2-3)Gal(b1-3)GalNAc
# Outline: as §1
# [32] = target: Neu5Ac(a2-3)Gal(b1-4)GlcNAc
# Outline: as §1
# [33] = target: Neu5Ac(a2-3)Gal(b1-4)GlcNAc(b1-3)Gal(b1-3)GlcNAc
# Outline: as §1
# [34] = target: Neu5Ac(a2-3)Gal(b1-4)GlcNAc(b1-6)[Gal(b1-3)]GalNAc
# Outline: as §1
# [35] = target: Neu5Ac(a2-3)Gal(b1-4)[Fuc(a1-3)]GlcNAc(b1-3)GalNAc
# Outline: as §1
# Neu5Ac(a2-3)GalNAc = target: Neu5Ac(a2-3)GalNAc
# Outline: as §1
# [36] = target: Neu5Ac(a2-6)Gal(b1-4)GlcNAc(b1-2)Man(a1-3)[GlcNAc(b1-2)Man(a1-6)]Man(b1-4)GlcNAc(b1-4)GlcNAc
# Outline: as §1
# [37] = target: Neu5Ac(a2-8)Neu5Ac(a2-8)Neu5Ac(a2-3)[Gal(b1-3)GalNAc(b1-4)]Gal(b1-4)Glc
# Outline: as §1
# [38] = target: Neu5Gc(a2-8)Neu5Gc(a2-3)Gal(b1-4)GlcNAc
# Outline: as §1
binder,measurement,setting,value
B1,glycan array binding signal (z-score),[1],-0.69
same,glycan array binding signal (z-score),[2],-0.309
same,glycan array binding signal (z-score),[3],0.254
same,glycan array binding signal (z-score),[4],-0.738
same,glycan array binding signal (z-score),[5],2.29
same,glycan array binding signal (z-score),[6],1.46
same,glycan array binding signal (z-score),Fuc(a1-4)GlcNAc,20.2
same,glycan array binding signal (z-score),[7],-0.044
same,glycan array binding signal (z-score),[8],1.91
same,glycan array binding signal (z-score),[9],-0.504
same,glycan array binding signal (z-score),[10],-0.051
same,glycan array binding signal (z-score),[11],-0.016
same,glycan array binding signal (z-score),[12],-0.716
same,glycan array binding signal (z-score),[13],-0.11
same,glycan array binding signal (z-score),[14],-0.04
same,glycan array binding signal (z-score),[15],0.107
same,glycan array binding signal (z-score),[16],0.144
same,glycan array binding signal (z-score),[17],-0.065
same,glycan array binding signal (z-score),Gal3S(b1-4)Glc,1.7
same,glycan array binding signal (z-score),[18],1.38
same,glycan array binding signal (z-score),Gal3S6S(b1-4)GlcNAc6S,1.68
same,glycan array binding signal (z-score),Gal4S6S(b1-4)GlcNAc,0.197
same,glycan array binding signal (z-score),Gal6P(b1-4)GlcNAc,-0.523
same,glycan array binding signal (z-score),Gal6S(b1-3)GlcNAc,-0.365
same,glycan array binding signal (z-score),[19],1.43
same,glycan array binding signal (z-score),GalNAc(b1-4)GlcNAc,-0.125
same,glycan array binding signal (z-score),[20],1.75
same,glycan array binding signal (z-score),GalNAc3S(b1-4)GlcNAc,-0.39
same,glycan array binding signal (z-score),[21],-0.604
same,glycan array binding signal (z-score),[22],0.059
same,glycan array binding signal (z-score),[23],1.64
same,glycan array binding signal (z-score),[24],-0.409
same,glycan array binding signal (z-score),[25],0.601
same,glycan array binding signal (z-score),[26],-0.194
same,glycan array binding signal (z-score),GlcNAc(b1-6)GalNAc,-0.656
same,glycan array binding signal (z-score),[27],-0.554
same,glycan array binding signal (z-score),[28],-0.701
same,glycan array binding signal (z-score),[29],0.988
same,glycan array binding signal (z-score),[30],-0.129
same,glycan array binding signal (z-score),Man(a1-6)Man,0.205
same,glycan array binding signal (z-score),[31],0.08
same,glycan array binding signal (z-score),[32],-0.152
same,glycan array binding signal (z-score),[33],0.34
same,glycan array binding signal (z-score),[34],-0.414
same,glycan array binding signal (z-score),[35],3.25
same,glycan array binding signal (z-score),Neu5Ac(a2-3)GalNAc,-0.681
same,glycan array binding signal (z-score),[36],0.878
same,glycan array binding signal (z-score),[37],-0.113
same,glycan array binding signal (z-score),[38],0.527
